High-throughput results from PubChem.
HCMV inh = human cytomegalovirus inhibition. HFF cells, HCMV-luciferase reporter, 72 h; active compounds read low. activity change, negative = inhibition, % at 57.5 µM. hit rate 4.5% among 410,000; in the data active means activity change below about -60%; inconclusive means no clear call, values can overlap the other calls; inactive means above about -39%
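After 16 h attachment at 37C, HFF cells received test compound and HCMV-luciferase (1 PFU/cell); reporter luminescence read 72 h later, data normalized against buffer-only and known inhibitor Salinomycin.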
FMDV inh = blocks foot and mouth disease virus | Potency, µM (titrated, usually from 57.9 µM), without a hit: at the top dose activity change, negative = inhibition, hits mostly inhibitors | FMDV antiviral cell-based qHTS | hit rate 1.2% among 410,000; calls by dose curve; tested in HEK293T cells; further: read-out not given here; potency means the concentration at half of the fitted maximal effect; nearly all actives have a fitted effect of over 45% in size
VACV Venus inh = inhibitors of vaccinia virus (Venus reporter) | Vaccinia virus Venus reporter expression, fluorescence | Potency, µM (top dose mostly 36.5 µM), for the others: at the top dose activity change, negative = inhibition, hits mostly inhibitors | hit rate 0.46% among 330,000; calls by dose curve; tested in A549 cells; further: potency means the concentration at half of the fitted maximal effect; nearly all actives have a fitted effect of over 30% in size
VACV mCherry inh = inhibitors of vaccinia virus infection (mCherry reporter signal) | hit rate 0.63% among 310,000 | Vaccinia virus mCherry reporter infection, fluorescence | Potency, µM (series often up to 36.5 µM), for the others: at the highest dose activity change, negative = inhibition, most hits filed as inhibitors; calls by dose curve; tested in A549 cells; further: potency means the concentration at half of the fitted maximal effect; nearly all actives have a fitted effect of over 35% in size
HCV inhibitor = HCV inhibition | Huh7.5.1 HCVcc-Cre infection, luciferase reporter, 44 h | Potency, µM (highest dose often 41.8 µM), for the others: at the highest dose activity change, negative = inhibition, usual class: inhibitors | hit rate 3.4% among 340,000; active means well fitted inhibition curve with a large enough effect; inconclusive means small, poorly fitted or top-dose-only effect, or another doubt; inactive means no such curve, though single readings can be large or run the other way; further: potency means the concentration at half of the fitted maximal effect
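Antiviral activity was scored by luciferase reporter output from cells infected with HCVcc-Cre (~0.5 moi) in presence of compound, 44 h infection period, cells seeded 1,000/well 4 h prior.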
An asterisk follows results filed as active; i = inactive; ? = inconclusive; . = no result given; ! = not active in a repeat; [ ] = remark or other dose. The list is not random: actives were taken first. Their share in the collection is about 7.3%. On the % scale 0 is the no-effect control and ±100 the full control effect.

SMILES | HCMV inh | FMDV inh | VACV Venus inh | VACV mCherry inh | HCV inhibitor
O=C(Nc1nc2ccc(F)cc2s1)c1nc(S(=O)(=O)Cc2ccccc2F)ncc1Cl | -109.3* | ? | -18.6% | -23.9% | .
Nc1nc(F)nc2c1ncn2[C@@H]1O[C@H](CO)[C@@H](O)[C@@H]1O | . | -18.3% | 7.08µM* | 3.16µM* | 2.5%
COc1ccc(-c2cc(C(F)F)nc(-n3nc(C)cc3C)n2)cc1 | -24.5 | -29.8% | -13.4% | i | ?
COc1ccccc1NC(=O)c1sc2ncn(Cc3ccc(C)cc3)c(=O)c2c1C | ? | . | -8.8% | i | -22.4%
COc1cc(C(C(=O)NC2CCCC2)N(Cc2ccco2)C(=O)c2snc(C(N)=O)c2N)cc(OC)c1OC (configuration not stated) | 18.5 | -19.5% | -22.4% | -25.1% | -11.6%
CCN(CC)CCNC(=O)c1cc2c(=O)n(CC)c3ccccc3c2s1 | 38.8 | 2.1% | -23.5% | 2.6% | ?
O=C(O)c1cccc2c1C(=O)c1ccc(-c3ccc(F)cc3OCc3ccccc3)cc1S2(=O)=O | . | 39.0% | -6.9% | -1.6% | -6.4%[8.37 µM]
Cc1cc(Nc2cc(F)ccc2C)nc(-n2nc(C)cc2C)n1 | -80.0* | -16.8% | -15.6%[7.34 µM] | -12.5%[7.34 µM] | .
CCCCc1c(O)c2ccccc2n(CCCC)c1=O | 8.8 | -0.7% | -0.7% | -16.3% | 8.2%
CCCn1nc(NC(=O)CC(C)C)c2cc3cccc(C)c3nc21 | 20.4 | 13.2% | -10.4% | -8.4% | -5.9%
COc1ccc(CN(C)C(=O)c2cccc(S(=O)(=O)N3CCCc4ccccc43)c2)c(OC)c1OC | -12.1 | ? | . | . | 11.2µM*
CCCn1c(SCC(=O)Nc2cc(Cl)ccc2Cl)n[nH]c1=O | 13.2 | ? | 19.2% | i | -25.9%
OC[C@H]1O[C@@H](n2cnc3cncnc32)[C@H](O)[C@@H]1O | . | -24.9% | ? | 12.6µM* | .
COC(=O)C(Cc1ccc(O)cc1)NC(=O)C1CCN(S(=O)(=O)c2ccc(C)cc2)CC1 (configuration not stated) | 22.8 | ? | -0.2% | -8.4% | 21.1%
CCCn1nnc(NC(=O)/C=C/c2cc(Br)ccc2OC)n1 | ? | -7.7% | -5.2% | i | ?
Cc1ccn2c(Nc3ccccc3C)c(-c3ccncc3)nc2c1 | -66.6* | ? | -24.0% | ? | -24.4%
COc1ccc(C(=O)NCCS(=O)(=O)N2CCc3ccccc3C2)cc1 | -6.4 | 16.0% | -21.3% | -20.6% | 24.2%
COc1ccc(/C=C2\SC(=S)N(CCC(=O)Nc3cccc(O)c3)C2=O)cc1 | -1.5 | 61.1% | . | . | 5.7%
Cc1cccc([N+](=O)[O-])c1NC(=O)CN(Cc1ccccc1)Cc1ccccc1 | -61.0* | ? | -19.5% | i | ?
CC(NS(=O)(=O)c1ccc(Br)cc1)C(=O)NCc1ccco1 (configuration not stated) | -73.2* | 18.8% | -19.4% | i | ?
CN(Cc1ccc(F)cc1)C(=O)c1cccc(S(=O)(=O)N2CCN(c3ccc(F)cc3)CC2)c1 | -37.9 | ? | -27.9% | ? | 10µM*
CCOC(=O)C1(Cc2cccc(OC)c2)CCN(Cc2ccc(OC)c(OC)c2)CC1 | -27.4 | -26.3% | -18.2% | i | 11.2µM*
CC(C)N1CCC2(CC1)N=C(c1ccc3c(c1)OCO3)CC(c1cc(Cl)ccc1O)N2 (configuration not stated) | -80.8* | ? | -29.3% | . | ?
COc1cc(NC(=O)C2CCN(S(=O)(=O)c3c(C)noc3/C=C/c3cccs3)CC2)cc(OC)c1 | -3.6 | -18.2% | -7.4% | -7.5% | .
COC(=O)Nc1ccc(S(=O)(=O)N2CCC(C(=O)N3CCCC(C)C3)CC2)cc1 (configuration not stated) | -38.0 | 5.9% | -10.6% | i | -12.9%
SMILES | HCMV inh | FMDV inh | VACV Venus inh | VACV mCherry inh | HCV inhibitor
NCCC[C@@H](N)C(=O)O | . | -0.8% | -13.2% | i | .
O=C(Cc1c(Cl)cccc1Cl)N1CCN(S(=O)(=O)c2cccs2)CC1 | -3.3 | -9.5% | . | . | -25.6%
C[C@H]1CN=C(N(C)C)N1CCc1ccccc1 | -66.6* | 3.0% | -2.0% | i | 6.6%
CC(C)Nc1ccc(Nc2ccnc3cc4ccccc4cc23)cc1 | -100.1* | -29.2% | ? | ? | ?
CCCc1cc(=O)oc2cc(OCC(=O)NCCCn3ccnc3)c(Cl)cc12 | -63.0* | -10.3% | . | . | -21.9%
COc1cc(C(=O)c2cc3c(cc2C)OCO3)cc(OC)c1OC | -67.8* | -6.8% | ? | -0.9% | .
CC(C)CN(CC(C)C)C(=O)c1cc(S(=O)(=O)N2CCCCC2)c[nH]1 | ? | -14.5% | . | . | 2.4%
Cc1ccc(NC(=O)CNC(=O)c2ccc(OC(F)F)cc2)cc1S(=O)(=O)N1CCCCCC1 | -24.0 | -20.3% | . | . | 15.8µM*
O=C(O)c1cc(-c2ccccc2)nc2ccccc12 | -38.4 | -23.0% | -13.0% | -25.2% | -5.8%[8.37 µM]
CCOC(=O)Cc1csc(SCC(=O)Nc2cc(Cl)ccc2Oc2ccccc2)n1 | -8.8 | ? | -28.1% | . | 10µM*
Cc1ccc(C(=O)Nc2ccccc2C(=O)OCc2cc(=O)n3nc(C(C)C)sc3n2)cc1 | -13.9 | -24.0% | -2.0% | -9.9% | .
O=S(=O)(c1cccc(-c2nnc(SCc3nc4ccccc4s3)o2)c1)N1CCOCC1 | 50.0 | 38.0% | ? | 12.6µM* | ?
O=C(NNC(=O)c1ccccc1O)c1ccc(Cl)c(S(=O)(=O)N2CCCCC2)c1 | -38.6 | -13.9% | -9.8% | ? | -6.3%
Cc1ccc(NC(=O)Cn2c(=O)n(Cc3nc(-c4ccccc4)no3)c(=O)c3ccccc32)c(C)c1 | 16.2 | -16.6% | -13.1% | -2.0% | .
CC1CCN(S(=O)(=O)c2ccc3nc(Nc4cccc(F)c4)ccc3c2)CC1 | -102.2* | -11.0% | -23.8% | ? | .
Cc1nn(CC(=O)N2CCCCCC2)c(=O)c2cc3occc3n12 | -61.9* | 5.2% | -5.0% | -7.3% | 2.1%
COc1ccc(CNCCC(c2ccc(OC(C)C)cc2)C(C)C)cc1OC (configuration not stated) | -103.6* | ? | . | . | 8.91µM*
CC(O)C(NS(=O)(=O)c1ccc(Cl)cc1)C(=O)OCC(=O)c1c[nH]c2ccccc12 (configuration not stated) | 47.2 | 15.8µM* | -21.8% | -9.6% | ?
COc1cc(S(=O)(=O)N(Cc2cccnc2)Cc2cccc(OC)c2OC)ccc1-n1cnnn1 | 0.0 | 12.8% | -11.8% | 0.6% | 17.0%
CC(=O)Nc1cccc(NC(=O)C(=O)NCC(c2ccco2)N2CCc3ccccc3C2)c1 (configuration not stated) | ? | ? | -9.9% | i | ?
Cc1cccc(-n2ncc3c2CCCC3NC(=O)c2ccncc2)c1C (configuration not stated) | -78.7* | ? | -28.4% | -11.6% | .
